Pin1 inh = qHTS Assay to Find Inhibitors of Pin1; Pin1 FP peptide displacement, HiFluor488, 10 min; Potency, µM (highest dose often 115 µM), actives largely listed as inhibitors; 390,000 tested, 0.009% active; Peptidyl-prolyl cis-trans isomerase NIMA-interacting 1 (Homo sapiens), Q13526; active = well fitted inhibition curve with a large enough effect in the polarisation, with a control signal flat, not every such curve was filed as active; inconclusive = small, poorly fitted or top-dose-only effect, or effect the other way, or a change in a side signal; inactive = no such curve, though single readings can be large or run the other way; the % refers to the polarisation
Target sequence (Q13526 whole entry, looked up): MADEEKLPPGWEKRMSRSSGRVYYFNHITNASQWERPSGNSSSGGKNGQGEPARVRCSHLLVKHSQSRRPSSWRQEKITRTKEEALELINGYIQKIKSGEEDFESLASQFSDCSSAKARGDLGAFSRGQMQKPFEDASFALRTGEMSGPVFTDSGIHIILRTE
Tb PGK inh = qHTS Assay to Find Inhibitors of Phosphoglycerate Kinase. PGK/GAPDH coupled, Kinase-Glo luminescence, 60 min. AID 602233, 2012. Phosphoglycerate kinase, glycosomal (Trypanosoma brucei brucei), P07378. Potency, µM (series often up to 57.5 µM), hits mostly inhibitors. 380,000 tested, 0.043% active; note: nearly all actives have a fitted effect of over 60% in size
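Luminescent ATP detection (Kinase-Glo Plus) follows a 60-minute room-temperature incubation, with wells lacking PGK as controls. Buffer: 100 mM TEA (pH 7.6), 5 mM MgCl2, 0.01% Tween-20. Coupling enzyme GAPDH (100 nM final) supplies unstable 1,3-BPG in-well.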
Chronic BCR inh = qHTS Assay to Find Inhibitors of Chronic Active B-Cell Receptor Signaling | ABC-DLBCL IkBa-CBG/CBR reporter, luminescence ratio, 4 h | Potency, µM (top dose mostly 46.1 µM), usual class: inhibitors | 340,000 tested, 0.05% active | AID 493014, 2011; active = well fitted inhibition curve with a large enough effect in the signal ratio, with a control signal flat, not every such curve was filed as active; inconclusive = small, poorly fitted or top-dose-only effect, or effect the other way, or a change in a side signal; the % refers to the signal ratio
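Concentration-response series (up to 46 uM) were applied to TMD8 dual-reporter cells for 4 h at 37C with doxycycline. Green/red ratio, after filter-overlap correction, defined %Activity; red signal alone was normalised to basal cells and zero luminescence.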
Tb PFK block = qHTS Assay to Find Inhibitors of T. brucei phosphofructokinase; T. brucei PFK, ADP-Glo luminescence; Potency, µM (top dose mostly 57.5 µM), most hits filed as inhibitors; 330,000 tested, 0.17% active; AID 485367, 2010; note: nearly all actives have a fitted effect of over 60% in size
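Compounds were pin-transferred as a titration series up to 57 uM into substrate buffer (0.5 mM F6P, 0.1 mM ATP, pH 8.0), then 1.25 nM PFK was added and reactions ran 45 min before ADP-Glo detection.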
B2AR arrestin = qHTS assay of beta-arrestin-biased ligands of beta2-adrenergic receptor | Potency, µM (highest dose often 46.1 µM), usual class: activators | beta-arrestin recruitment to beta2AR, cell-based reporter | 330,000 tested, 0.02% active | AID 492947, 2010; note: nearly all actives have a fitted effect of over 65% in size
Target sequence (P07550 whole entry, looked up): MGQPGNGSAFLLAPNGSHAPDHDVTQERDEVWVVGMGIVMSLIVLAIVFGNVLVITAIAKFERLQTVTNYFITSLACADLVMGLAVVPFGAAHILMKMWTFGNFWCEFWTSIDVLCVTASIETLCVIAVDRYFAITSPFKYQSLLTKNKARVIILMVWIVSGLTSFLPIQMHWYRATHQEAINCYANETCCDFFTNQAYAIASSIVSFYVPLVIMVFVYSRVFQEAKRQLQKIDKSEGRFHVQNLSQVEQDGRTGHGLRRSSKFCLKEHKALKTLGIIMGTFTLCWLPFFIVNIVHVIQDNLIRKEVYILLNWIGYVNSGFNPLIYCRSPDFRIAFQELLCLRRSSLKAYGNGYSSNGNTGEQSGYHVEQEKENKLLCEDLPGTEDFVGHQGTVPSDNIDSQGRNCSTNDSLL
GLS inh = qHTS for Inhibitors of Glutaminase (GLS) | Glutaminase kidney isoform, mitochondrial (Homo sapiens), O94925 | GLS enzymatic activity, qHTS titration | Potency, µM (series often up to 45.5 µM), actives largely listed as inhibitors | 410,000 tested, 0.21% active | AID 624170, 2012
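Glutamate formation by hKGA was monitored fluorometrically using coupled glutamate oxidase, HRP and Amplex Red. Substrate was added as 1 mM L-glutamine solution; incubation was 30 min at RT after an initial read.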
Numbers stand for hits. Rows were chosen to be rich in hits. Some 0.42% of all compounds tested hit in one or more screens of this group. Unless noted, calls come from the whole dose curve; as a rule, active = well fitted curve in the direction sought with a large enough effect; inconclusive = small, poorly fitted or top-dose-only effect, or another doubt; inactive = no such curve, though single readings can be large; an effect the other way counts as inactive or inconclusive.

How did Cc1ccc(C)n1-c1ccc(N2CCOCC2)cc1 do in these assays?
Pin1 inh: inactive; Tb PGK inh: inactive; Chronic BCR inh: inactive; Tb PFK block: inactive; B2AR arrestin: inactive; GLS inh: inactive

What do the screens show for `O=C(O)C1=C(C(=O)O)C2C=CC1C2`?
Pin1 inh: inactive; Tb PGK inh: 11.2µM; GLS inh: inactive

What do the screens show for `Cc1ccc(C)n1-c1ccc(N(C)C)cc1`?
Pin1 inh: inactive; Tb PGK inh: inactive; Chronic BCR inh: inactive; Tb PFK block: inactive; B2AR arrestin: inactive; GLS inh: 13µM

How did O=C(NNc1ccc(-c2csnn2)cc1)c1ccccc1C(F)(F)F do in these assays?
Pin1 inh: inactive; Tb PGK inh: inactive; Chronic BCR inh: inactive; Tb PFK block: inactive; B2AR arrestin: inactive; GLS inh: 11µM

How did Cc1cc(O)c2c(c1O)C(=O)[C@]13C(=C2O)C(=O)[C@@H]2[C@@H](O)[C@H]1[C@@H]1[C@H](O)[C@H]3C(=O)C3=C(O)c4c(O)cc(C)c(O)c4C(=O)[C@]312 do in these assays?
Pin1 inh: inconclusive; Tb PGK inh: inconclusive; Chronic BCR inh: inconclusive; Tb PFK block: inactive; B2AR arrestin: inactive; GLS inh: 6.3µM

How did COc1ccc(C(=O)Cc2cc(OC)c(OC)cc2[N+](=O)[O-])c(OC)c1 do in these assays?
Pin1 inh: inactive; Tb PGK inh: inactive; Chronic BCR inh: inactive; Tb PFK block: inactive; B2AR arrestin: inactive; GLS inh: 11µM

Results for Cc1ccc(NS(=O)(=O)c2cccc(F)c2)cc1C ?
Pin1 inh: inactive

Results for CC1=NN(Cc2ccccc2)C(=O)C1C(c1ccc(Cl)cc1)C(C#N)C#N (stereo not given) ?
Pin1 inh: inactive; Tb PGK inh: inactive; Chronic BCR inh: 21µM; Tb PFK block: inactive; B2AR arrestin: inactive; GLS inh: inactive

What do the screens show for `COc1ccc2nc(-c3cccc(F)c3)sc2c1`?
Pin1 inh: inactive

What do the screens show for `COc1ccc(CN2CCN(S(=O)(=O)c3ccc(NC(C)=O)cc3)CC2)cc1OC`?
Pin1 inh: inactive; Tb PGK inh: inactive; Chronic BCR inh: inactive; Tb PFK block: inactive; B2AR arrestin: inactive; GLS inh: inactive

What do the screens show for `N[C@@H](Cc1ccc(O)c(O)c1)C(=O)O`?
Pin1 inh: inconclusive; Tb PGK inh: 22µM; GLS inh: inconclusive

How did CCc1ccc(S(=O)(=O)Nc2ccc(O)c3c(=O)cc(-c4ccccc4Cl)oc23)cc1 do in these assays?
Pin1 inh: inconclusive; Tb PGK inh: inactive; Chronic BCR inh: inactive; Tb PFK block: inactive; B2AR arrestin: inactive; GLS inh: inactive

How did CN(CCO)c1ccc(C=NNc2ccc([N+](=O)[O-])cc2S(=O)(=O)Nc2ccccc2C(=O)O)cc1 do in these assays?
Pin1 inh: inactive; Tb PGK inh: inactive; Chronic BCR inh: inactive; Tb PFK block: inactive; B2AR arrestin: inactive; GLS inh: 11.2µM

Results for NC(=O)C1CCN(c2ncnc(-c3ccc4c(c3)OCCCO4)n2)CC1 ?
Pin1 inh: inactive

How did CC(=O)NNC(=O)c1cc2sccc2s1 do in these assays?
Pin1 inh: inactive; Tb PGK inh: inactive; Chronic BCR inh: inactive; Tb PFK block: inactive; B2AR arrestin: inactive; GLS inh: inactive

What do the screens show for `NC(Cc1ccc(O)c([N+](=O)[O-])c1)C(=O)O` (stereo not given)?
Pin1 inh: inactive; Tb PGK inh: inactive; Chronic BCR inh: inactive; Tb PFK block: inactive; B2AR arrestin: inactive; GLS inh: inactive

How did COc1ccccc1NS(=O)(=O)c1ccc2ccccc2c1 do in these assays?
Pin1 inh: inactive; Tb PGK inh: inactive; Chronic BCR inh: inactive; Tb PFK block: inactive; B2AR arrestin: inactive; GLS inh: inactive

How did COc1ccc(N2CCCC2)c(NC(=O)c2ccc([N+](=O)[O-])o2)c1 do in these assays?
Pin1 inh: inconclusive; Tb PGK inh: inactive; Chronic BCR inh: inactive; Tb PFK block: inactive; B2AR arrestin: inactive; GLS inh: 12.6µM

What do the screens show for `CO/N=C(/C(=O)NC1C(=O)N2C(C(=O)O)=C(CSc3nc(=O)c(O)nn3C)CSC12)c1csc(N)n1` (stereo not given)?
GLS inh: 28µM

Results for C=C(C)C(=O)Nc1cccc(C2=NOC3(C2)C[C@H](C(N)=O)N(C(=O)c2ccccc2)C3)c1 (stereo not given in full) ?
Pin1 inh: inactive; Tb PGK inh: 11µM; Chronic BCR inh: inactive; Tb PFK block: inactive; B2AR arrestin: inactive; GLS inh: inactive

What do the screens show for `O=C(Oc1c(Cl)cc(Cl)c2cccnc12)c1cccs1`?
Pin1 inh: inactive; Tb PGK inh: inactive; Chronic BCR inh: 23µM; Tb PFK block: inactive; B2AR arrestin: inconclusive; GLS inh: inactive

How did CO/N=C(/C(=O)N[C@@H]1C(=O)N2C(C(=O)O)=C(CSc3nc(C)c(CC(=O)O)s3)CS[C@H]12)c1csc(N)n1 do in these assays?
GLS inh: inactive

How did Cc1ccc(NS(=O)(=O)c2cc3c(cc2-c2ccsc2)NC(=O)CO3)cc1C do in these assays?
Pin1 inh: inactive

What do the screens show for `COc1ccc(C2c3c(ncn(CCc4ccccc4)c3=N)Oc3ccc4ccccc4c32)cc1OC` (stereo not given)?
Pin1 inh: inactive

What do the screens show for `Cc1ccc(Cn2c(=O)sc3ccccc3c2=O)cc1`?
Pin1 inh: inactive; Chronic BCR inh: inactive; Tb PFK block: inactive; B2AR arrestin: inactive; GLS inh: inactive

What do the screens show for `CCC(=O)NC(c1ccco1)c1cc(Cl)c2c(c1O)NCCC2` (stereo not given)?
Pin1 inh: inactive

How did C/C=C/C=C/C(=O)[C@@H]1[C@@H]([C@]2(C)OC(=O)C(C)=C2O)[C@H]2/C(=C(O)/C=C/C=C/C)C(=O)[C@]1(C)C(=O)C2(C)O (stereo not given in full) do in these assays?
Pin1 inh: inconclusive; Tb PGK inh: inconclusive; Chronic BCR inh: inactive; Tb PFK block: inactive; B2AR arrestin: inactive; GLS inh: 10µM

How did Cn1nnnc1Sc1ncnc2scc(-c3ccc4c(=O)ccoc4c3)c12 do in these assays?
Pin1 inh: inactive
